# Screening results deposited in PubChem BioAssay by Broad Institute.
# A selection: hits, their analogues and other compounds. The true share with any hit is near 6.7%.
# T cruzi growth-1: T. cruzi intracellular proliferation inhibitors, primary screen, cell-based, beta-gal Tulahuen parasites, NIH3T3 host, luminescence; T. cruzi beta-gal in NIH3T3, GalScreen luminescence, 90 h; inhibition, % at 8.34 µM; actives 5.9% (n = 77,000);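 active = mean inhibition above about 93%, with at least 55% of replicates each passing it, limit read from the data, passing the limit was not always enough; inconclusive = only one of those two conditions holds; inactive = neither condition holds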
# C diff HTS: C. difficile growth inhibitors, primary screen, HTS. AID 1259249, 2017. actives 0.25% (n = 86,000). growth activity, negative = inhibition, % at 16 µg/mL (by protocol). Clostridium difficile clinical isolate growth, OD600, 24 h; active compounds read low;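 active = mean growth activity at or below -80% and every replicate also at or below -80%; inconclusive = mean at or below -80% but some replicate above -80%; inactive = mean growth activity above -80%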
# Pf Dd2 growth: P. falciparum Dd2 growth inhibitors, primary screen, SYBR Green fluorescence, single dose replicates; 72 h; active compounds read low; activity change, % at 10 µM; actives 2.3% (n = 94,000); AID 1159554, 2015; in the data active = activity change below about -80%; inconclusive = no clear call, values can overlap the other calls
# T cruzi growth-2: T. cruzi intracellular proliferation inhibitors, confirmation, cell-based, NIH3T3 host, beta-gal parasite, luminescence, cherry-pick. T. cruzi beta-gal in NIH3T3, GalScreen luminescence, 90 h. shares compounds with T cruzi growth-1. inhibition, % at 8.35 µM. actives 72% (n = 5,600);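 active = mean replicate inhibition above about 95% and at least 55% of replicates individually reaching it, limit read from the data; inconclusive = only one of the two criteria is met; inactive = neither criterion is met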
# T cruzi growth-3: inhibitors of intracellular T. cruzi replication, confirmation, NIH3T3 host cells, beta-gal parasites, cherry-pick, set 2; T. cruzi beta-gal in NIH3T3, GalScreen luminescence, 90 h; actives 21% (n = 5,600); shares compounds with T cruzi growth-1; inhibition, % at 2.09 µM; AID 651740, 2012;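 active = mean inhibition above about 95%, with at least 55% of replicates also reaching it, limit read from the data; inconclusive = meets just one of the two conditions; inactive = meets neither condition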
# 3T3 cytotox: cytotoxicity in mouse NIH/3T3 fibroblasts, confirmation, cytotoxicity control for T. cruzi proliferation inhibitor project, cell-based, cherry-pick, single point; shares compounds with T cruzi growth-1; NIH/3T3 viability, CellTiter-Glo ATP luminescence, 90 h; cytotoxicity (signal decrease), % at 8.35 µM; actives 14% (n = 5,600); AID 651742, 2012;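 active = mean signal decrease across replicates above about 35% based on untreated-well scatter, with enough replicates individually passing, limit read from the data; inconclusive = no rule stated though some were filed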
# 3T3 cytotox 2: NIH/3T3 fibroblast cytotoxicity, confirmation, cytotoxicity control, cell-based, cherry-pick, single point, set 2. shares compounds with T cruzi growth-1. NIH/3T3 viability, CellTiter-Glo ATP luminescence, 90 h. inhibition, % at 24.9 µM. actives 56% (n = 5,600);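 active = mean loss of cell viability signal at or above a set limit, and enough replicates individually reaching it; inconclusive = meets only the mean limit or only the replicate share; inactive = meets neither condition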
# Hits are given with their value; - = inactive; ? = inconclusive; . = no result given.
SMILES,T cruzi growth-1,C diff HTS,Pf Dd2 growth,T cruzi growth-2,T cruzi growth-3,3T3 cytotox,3T3 cytotox 2
CO[C@H]1CN(C)C(=O)c2ccc(NS(C)(=O)=O)cc2OC[C@H](C)N(Cc2cccnc2)C[C@@H]1C,-,-,-,.,.,.,.
C[C@H](CO)N1C[C@H](C)[C@H](CN(C)C(=O)C2CCCCC2)Oc2ncc(-c3cccc(F)c3)cc2C1=O,-,-,-,.,.,.,.
COc1ccc(NC(=O)Nc2ccc3c(c2)C(=O)N([C@@H](C)CO)C[C@H](C)[C@@H](CN(C)Cc2ccc(Cl)c(Cl)c2)OCCCC[C@@H](C)O3)cc1,126.2,-,-87.2,101.9,113.6,-,-
COc1ccc(S(=O)(=O)N2CC[C@@H]3[C@H]2c2cc(C#Cc4ccccc4OC)ccc2N[C@@H]3CO)cc1,107.4,-,-83.3,105.7,110.5,-,-
CO[C@H]1CC[C@@H]2CCOc3c(C#N)cccc3C(=O)N(C)C[C@H](OC)[C@@H](C)C(=O)N(C)C[C@@H]1O2,-,-,.,.,.,.,.
COc1ccc(NC(=O)N2[C@@H]3CNC[C@H]2C3c2ccc(-c3ccccc3C)cc2)cc1 (some centres undefined),.,-,-,.,.,.,.
C[C@@H]1CCCCO[C@H](CN(C)CC2CC2)[C@H](C)CN([C@@H](C)CO)C(=O)c2cc(NS(=O)(=O)c3cn(C)cn3)ccc2O1,-,-,-,.,.,.,.
CNC[C@@H]1[C@H](c2ccccc2)[C@H](CO)N1C(=O)Nc1cccc(OC)c1,-,-,-,.,.,.,.
C[C@@H]1CN([C@H](C)CO)S(=O)(=O)c2ccc(-c3ccc(F)cc3)cc2O[C@H]1CN(C)C(=O)C1CC1,-,-,-,.,.,.,.
Cc1cccc(-c2ccc([C@H]3[C@@H](CO)N4CCCCN(C(=O)c5ccc6c(c5)OCO6)C[C@H]34)cc2)c1,120,-,-,98,105,44,107
C[C@@H]1CN([C@H](C)CO)S(=O)(=O)c2ccc(-c3cccnc3)cc2O[C@H]1CN(C)C(=O)C1CCC1,-,-,-,.,.,.,.
O=C(C[C@@H]1C[C@H]2c3cc(NC(=O)c4ccc5c(c4)OCO5)ccc3O[C@H]2[C@H](CO)O1)NCc1ccc(Cl)cc1,-,-,-,.,.,.,.
COc1ccc(-c2ccc([C@H]3[C@H](C#N)N(C(=O)c4cccc(F)c4)[C@H]3CO)cc2)cc1,106,-,?,101,111,-,-
C[C@H](CO)N1C[C@H](C)[C@@H](CN(C)S(=O)(=O)c2ccc(Cl)cc2)Oc2c(NC(=O)CCCCCC(=O)Nc3ccccc3N)cccc2C1=O,102.9,-,?,109.3,-,-,-
COCC#Cc1ccc2c(c1)O[C@@H](CN(C)S(=O)(=O)c1cccc(F)c1)[C@H](C)CN([C@H](C)CO)S2(=O)=O,-,-,-,.,.,.,.
C[C@H]1CCCCO[C@H](CN(C)S(=O)(=O)c2cn(C)cn2)[C@@H](C)CN([C@@H](C)CO)C(=O)c2cc(NC(=O)Nc3ccc(F)cc3)ccc2O1,-,.,-,.,.,.,.
CN(C)C(=O)c1ccc(-c2ccc3c(c2)[C@H]2[C@H](CCN2C(=O)C2CC2)[C@H](CO)N3C)cc1,-,-,-,.,.,.,.
C[C@@H]1CN([C@H](C)CO)C(=O)c2cccc(NC(=O)CCCCCC(=O)Nc3ccccc3N)c2O[C@@H]1CN(C)Cc1ccccc1,.,-,-,.,.,.,.
Cc1ccc(S(=O)(=O)Nc2ccc3c(c2)C(=O)N([C@@H](C)CO)C[C@@H](C)[C@@H](CN(C)Cc2ccc(Cl)c(Cl)c2)O3)cc1,118.9,-,-,107.4,107.0,-,102.8
O=C(Nc1ccc(F)cc1)N1CCCCN2[C@H](C1)[C@H](c1ccc(-c3ccccc3F)cc1)[C@@H]2CO,?,-,-,108.8,-,-,65.2
O=C(C[C@H]1C[C@@H]2c3cc(NC(=O)Nc4ccccc4F)ccc3O[C@@H]2[C@@H](CO)O1)NC1CCCCC1,158,-,-,?,-,-,-
Cn1cnc(S(=O)(=O)N[C@H]2C=C[C@@H](CC(=O)N3CCN(c4ccccc4)CC3)O[C@@H]2CO)c1,-,-,-,.,.,.,.
C[C@@H]1CCCCO[C@H](CN(C)CC2CCCCC2)[C@H](C)CN([C@H](C)CO)C(=O)c2cc(NC(=O)c3ccccc3)ccc2O1,118,-,-,114,-,-,105
C[C@H]1CCCCO[C@@H](CN(C)Cc2ccc(C(F)(F)F)cc2)[C@@H](C)CN([C@@H](C)CO)C(=O)c2cc(NC(=O)Nc3ccc(F)cc3)ccc2O1,-,.,-,.,.,.,.
Cc1ccccc1-c1cnc2c(c1)C(=O)N([C@@H](C)CO)C[C@@H](C)[C@@H](CN(C)C(=O)CN(C)C)O2,-,-,-,.,.,.,.
C[C@H](CO)N1C[C@H](C)[C@@H](CN(C)S(=O)(=O)c2ccccc2)Oc2ncc(C#CC3CCCCC3)cc2C1=O,107,-,-,106,-,-,85
C[C@@H]1CN([C@H](C)CO)C(=O)c2cc(NC(=O)NC3CCCCC3)ccc2O[C@H]1CN(C)Cc1ccc(Cl)c(Cl)c1,93,-,-,106,-,-,-
CN(C)C(=O)[C@H]1[C@H](CO)[C@H]2Cn3c(cccc3=O)[C@@H]1N2C(=O)c1ccc(F)cc1,185,-,.,-,-,-,-
COc1ccc(-c2ccc3n(c2=O)C[C@H]2[C@H](CO)[C@@H](C(=O)NCCN4CCCCC4)N(C)[C@@H]32)cc1,.,-,-,.,.,.,.
O=C(C[C@H]1CC[C@@H]2[C@H](COC[C@H](O)CN2S(=O)(=O)c2ccccc2)O1)Nc1ccc(-c2ccccc2)cc1,-,.,-,.,.,.,.
